# About 79,000 compounds went through this panel and 15% of them were active in at least one assay; those are over-represented in the sample as a whole. Unmarked numbers belong to inactive results. The source made the active and inactive calls. Rule as the data show it: active = growth inhibition above about 70%; inactive = the rest.
# Key:
# [1] = NCI Yeast Anticancer Drug Screen. Data for the rad50 strain (AID 155);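 also: 0% = growth of vehicle-only cultures of the same strain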; details: S. cerevisiae rad50 strain growth inhibition, stronger effect = higher value
# Summary of the method: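 Compounds were tested on a yeast strain with an engineered DNA damage repair alteration; the reported value is growth inhibition normalised to vehicle treatment.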
# [2] = NCI Yeast Anticancer Drug Screen. Data for the mec2-1 strain (AID 157); details: S. cerevisiae mec2-1 strain, stronger effect = higher value
# Summary of the method: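 Yeast mec2-1 mutant treated with compound. Readout: growth inhibition vs vehicle controls.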
# [3] = NCI Yeast Anticancer Drug Screen. Data for the sgs1 mgt1 strain (AID 161);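 also: 0% = growth of cultures given vehicle only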; details: S. cerevisiae sgs1 mgt1 strain, stronger effect = higher value
# Summary of the method: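 Inhibition of yeast growth, normalised to vehicle-treated controls, is reported for a strain bearing genetic alterations in DNA damage repair.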
# [4] = NCI Yeast Anticancer Drug Screen. Data for the cln2 rad14 strain (AID 165);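 also: 0% = growth equal to vehicle treated cultures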; details: S. cerevisiae cln2 rad14 strain, stronger effect = higher value
# Summary of the method: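 cln2 rad14 yeast strain; compound exposure; growth inhibition read vs vehicle controls.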
# [5] = NCI Yeast Anticancer Drug Screen. Data for the bub3 strain (AID 167); details: S. cerevisiae bub3 mutant strain, stronger effect = higher value
# Summary of the method: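 Growth of a checkpoint-deficient yeast mutant is measured after compound exposure. Values represent inhibition relative to vehicle.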
# [6] = NCI Yeast Anticancer Drug Screen. Data for the mlh1 rad18 strain (AID 175); details: S. cerevisiae mlh1 rad18 strain growth inhibition, stronger effect = higher value
# Summary of the method: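 Yeast w/ defined DNA-repair lesions; compound exposure; growth vs vehicle controls → % inhibition.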
# [7] = at 5.0 µM (retest, dose inferred, filed as 0.5)
# [8] = at 50.0 µM (retest, dose inferred, filed as 5.0)
SMILES,"growth inhibition [1, 7]","growth inhibition [1, 8]",growth inhibition ([1]; at 50.0 µM),"growth inhibition [2, 7] [%]","growth inhibition [2, 8]",growth inhibition ([2]; at 50.0 µM),"growth inhibition [3, 7]","growth inhibition [3, 8]",growth inhibition ([3]; at 50.0 µM),"growth inhibition [4, 7] [%]","growth inhibition [4, 8]",growth inhibition ([4]; at 50.0 µM),"growth inhibition [5, 7]","growth inhibition [5, 8]",growth inhibition ([5]; at 50.0 µM),"growth inhibition [6, 7]","growth inhibition [6, 8]",growth inhibition ([6]; at 50.0 µM)
CCC(=O)Oc1c(Br)c(Br)c(Br)c(Br)c1Br,8%,56%,29%,17,62%,6%,7%,50%,8.45%,21,68%,25.8%,56%,86% (active),92% (active),35%,84% (active),19.5%
COc1cccc(NC(=S)NC(Cc2ccccc2)c2ccccc2)c1 (configuration not stated),-7%,88% (active),80.2% (active),-10,88% (active),74.1% (active),-7%,90% (active),83.9% (active),19,88% (active),70% (active),-2%,90% (active),77.2% (active),-7%,88% (active),72.4% (active)
Clc1ccc(CN2COc3c(ccc4ccccc34)C2)cc1,10%,78% (active),88.8% (active),3,43%,59.8%,13%,97% (active),83.2% (active),0,85% (active),61.1%,-4%,96% (active),89.9% (active),1%,96% (active),59%
C=CCOC(=O)C#CCCCC,-3%,1%,-5.25%,3,2%,19.6%,-2%,2%,15.7%,-5,5%,87.8% (active),-1%,11%,-12.8%,-1%,6%,-12.3%
O=C(NN1C(=O)C(Cl)C1c1ccc(O)cc1)c1ccccc1O (configuration not stated),-4%,78% (active),79.5% (active),13,79% (active),61%,0%,72% (active),69.9%,13,63%,44%,11%,90% (active),71.1% (active),20%,91% (active),67.7%
O=Cc1ccc(/C=N\Nc2ccccc2)cc1,1%,12%,82.3% (active),-5,0%,33.2%,-3%,-4%,41.9%,1,7%,34.1%,-1%,12%,-9.55%,4%,30%,92.3% (active)
CCC12C=CCN3CC[C@@]4(c5cc([C@@]6(C(=O)OC)C[C@@H]7CN(CCc8c6[nH]c6ccccc86)C[C@](O)(CC)C7)c(OC)cc5N(C)[C@H]4[C@@](O)(C(=O)OC)[C@@H]1OC(=O)CCCCCCCCCCCN1C(=O)C=CC1=O)[C@H]32 (some centres not stated),16%,98% (active),88.5% (active),42,99% (active),92.4% (active),35%,98% (active),92.7% (active),16,95% (active),90.5% (active),-23%,96% (active),91% (active),32%,98% (active),91.5% (active)
COC(=O)C1=C(/C=C/C(C)=O)NC(C)=C(C(=O)OC(C)C)C1c1ccccc1Cl (configuration not stated),40%,95% (active),49.3%,34,97% (active),62.5%,37%,96% (active),24.5%,65,95% (active),33.5%,40%,97% (active),41.2%,34%,95% (active),51.4%
CCCC(=O)c1ccc(OC)cc1,0%,28%,41.9%,1,70% (active),-11.3%,0%,13%,14.9%,1,10%,17.6%,-6%,98% (active),20.9%,-1%,61%,6.25%
O=C1O/C(=C\c2ccccc2)c2ccccc21,3%,66%,46.5%,-41,20%,37.1%,1%,47%,47.6%,-4,-1%,1.8%,40%,63%,54.5%,2%,50%,68.3%
O/N=C1/CCCC/C1=C/c1ccc(Cl)cc1,-152%,-124%,82.7% (active),-48,-53%,53.4%,-63%,-23%,74% (active),-57,-62%,64.8%,-66%,-78%,65.5%,-144%,-111%,80% (active)
c1ccc(C2=NC(=c3ccc(=C4N=C(c5ccccc5)C(c5ccccc5)=N4)cc3)N=C2c2ccccc2)cc1,3%,44%,86.6% (active),3,17%,65.6%,-2%,48%,59.9%,7,5%,29.6%,3%,8%,51.3%,1%,19%,93.7% (active)
COC12C(COC(N)=O)C3=C(C(=O)C(C)=C(N)C3=O)N1CC1C2N1C(=O)/C=C/c1ccccc1 (configuration not stated),11%,72% (active),73.7% (active),13,82% (active),70.7% (active),24%,87% (active),85.7% (active),3,80% (active),75.7% (active),2%,66%,72.4% (active),27%,90% (active),87% (active)
CC(=O)c1c(O)c2ccc(Cl)cc2[nH]c1=O,73% (active),90% (active),79.2% (active),36,87% (active),14.7%,79% (active),95% (active),83.2% (active),25,59%,31.5%,71% (active),91% (active),38.2%,72% (active),94% (active),66.7%
COc1ccc2c(c1)CCC1C2CCC2(C)C(=O)C(SC3=NC=NC4=NC=NC43)CC12 (configuration not stated),24%,97% (active),97% (active),25,99% (active),92.7% (active),49%,99% (active),96.7% (active),-3,98% (active),91.8% (active),19%,97% (active),92.2% (active),20%,98% (active),96.2% (active)
CCCCCCCCCCCC(O)=C1C(=O)CC(O)CC1=O (configuration not stated),33%,88% (active),88.3% (active),25,97% (active),91.6% (active),48%,98% (active),91% (active),40,91% (active),90.3% (active),42%,97% (active),89.7% (active),46%,96% (active),82.8% (active)
O=[N+]([O-])c1cc2ccc(O)cc2c2ccccc12,-1%,89% (active),93.5% (active),-8,85% (active),94.2% (active),10%,86% (active),96.3% (active),-1,60%,95.2% (active),-3%,86% (active),96.2% (active),-7%,91% (active),93.7% (active)
O=c1[nH]c2c([N+](=O)[O-])cc(Cl)cc2nc1/C=C(\O)c1ccco1,17%,74% (active),72.7% (active),-5,44%,56.1%,1%,54%,84.2% (active),-1,62%,59%,4%,66%,32.6%,-4%,70% (active),80% (active)
CC1CCCN(CC(O)CN2CCCc3ccccc32)C1 (configuration not stated),0%,32%,97.9% (active),8,17%,94.5% (active),2%,25%,97.6% (active),26,33%,94.4% (active),-7%,29%,96% (active),6%,40%,97.5% (active)

# Reference: PubChem BioAssay (NCI)
